FUS suppressor: qHTS for Suppressors of FUS Proteinopathy: Primary screen using FUS-linked yeast assay; Potency, µM (titrated, usually from 76.6 µM), hits mostly activators; AID 1347120, 2019; S. cerevisiae FUS-expressing, growth rescue, OD600, 24 h; 0.24% of 390,000 active;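 also: potency is read from the fitted curve at half-maximal effect; plate controls were DMSO vehicle for no effect and reference control for full effect; nearly all actives have a fitted effect of over 55% in size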
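Toxicity suppression screen in FUS-yeast. Cells induced with 2% galactose, starting OD 0.005, treated 24hr at 30C with compounds at multiple final concentrations; growth by OD600.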
LDHA inh: qHTS assay for inhibitors of human lactate dehydrogenase; purified LDHA, NADH/diaphorase-resazurin fluorescence; stronger effect = lower value; activity change, % (values are at about 110 or 230 µM); 0.15% of 480,000 active; AID 1347041, 2019; in the data active = activity change below about -30%; inconclusive = mostly about -25% to -30%;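 also: plate controls were DMSO wells for no effect and wells without enzyme for full effect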
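Human LDH5 (2 nM) was incubated with 0.06 mM NADH and 0.2 mM pyruvate for 5 min at room temperature in Tris pH 7.4. Remaining NADH was coupled through diaphorase/resazurin, and resorufin fluorescence was read at 0 and 20 min.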
TDP43 rescue: qHTS of TDP-43 Inhibitors; TDP-43 expressing yeast growth rescue, BacTiter-Glo, 24 h; Potency, µM (top dose mostly 46.1 µM), for the others: at the highest dose growth rescue (activation), actives largely listed as activators; 1.8% of 410,000 active; also: potency is read from the fitted curve at half-maximal effect; % of control where 0% means no effect; nearly all actives have a fitted effect of over 50% in size
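In this qHTS, compounds that restore growth of yeast expressing TDP-43 appear as activators. Cells (OD600=0.02, galactose medium, raffinose-pregrown) are incubated with compound 24 hr at 30 deg C and growth is quantified by BacTiter-Glo.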
Abeta yeast res: qHTS for compounds that reverse cellular toxicity of Amyloid beta (A-beta) peptide in yeast: Primary Screen; yeast expressing A-beta42, growth rescue, OD600, 48 h; response scale: 0% DMSO, 100% iron-clioquinol control; Potency, µM (doses to about 46.1 µM), most hits filed as activators; 0.063% of 410,000 active; AID 1347071, 2019; also: potency is read from the fitted curve at half-maximal effect; nearly all actives have a fitted effect of over 55% in size
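Yeast A-beta toxicity model in growth medium with pinned compounds, 48 h at 30 C; growth read as absorbance at 600 nm. Normalized to FeCl3/clioquinol equimolar mix (positive) and DMSO (negative).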
aSyn yeast inh: qHTS of alpha-syn Inhibitors; Yeast expressing alpha-synuclein, growth rescue, BacTiter-Glo, 24 h; Potency, µM (highest dose often 46.1 µM), for inactives: top-dose growth rescue (activation), most hits filed as activators; 0.14% of 370,000 active; AID 652106, 2013; also: potency is read from the fitted curve at half-maximal effect; % of control where 0% means no effect; nearly all actives have a fitted effect of over 65% in size
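Rescue of yeast growth: cells expressing toxic alpha-synuclein, induced in galactose at OD600 0.02, incubated with compound 24 h at 30 C. ATP luminescence quantified growth; inhibitors of toxicity appear as activators.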
PTHR1 ag: qHTS for PTHR1 Agonists: Primary Screen | Parathyroid hormone/parathyroid hormone-related peptide receptor (Homo sapiens), Q03431 | HEK293 GP2 PTHR1 cells, GloSensor cAMP luminescence, 1 h | Potency, µM (doses to about 115 µM), without a hit: at the highest dose activation, actives largely listed as activators | 0.075% of 410,000 active; also: potency is read from the fitted curve at half-maximal effect; nearly all actives have a fitted effect of over 55% in size
Target sequence (Q03431 whole entry, looked up): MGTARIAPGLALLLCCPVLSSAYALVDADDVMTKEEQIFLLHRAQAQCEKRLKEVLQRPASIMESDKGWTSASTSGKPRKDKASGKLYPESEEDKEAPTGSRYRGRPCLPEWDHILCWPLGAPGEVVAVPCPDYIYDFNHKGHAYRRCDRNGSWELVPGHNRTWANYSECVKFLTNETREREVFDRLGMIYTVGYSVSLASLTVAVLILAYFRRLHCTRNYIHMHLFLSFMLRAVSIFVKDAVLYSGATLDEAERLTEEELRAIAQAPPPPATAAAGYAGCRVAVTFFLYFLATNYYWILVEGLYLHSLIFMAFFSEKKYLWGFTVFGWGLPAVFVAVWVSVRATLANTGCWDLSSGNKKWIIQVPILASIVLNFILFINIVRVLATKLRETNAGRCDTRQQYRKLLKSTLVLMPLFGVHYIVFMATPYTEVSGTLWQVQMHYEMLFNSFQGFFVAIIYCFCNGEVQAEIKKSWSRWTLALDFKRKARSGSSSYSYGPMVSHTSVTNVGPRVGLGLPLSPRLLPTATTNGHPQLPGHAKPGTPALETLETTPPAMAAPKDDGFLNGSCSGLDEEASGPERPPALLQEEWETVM
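HEK-293-derived GP2 cells expressing PTHR1 and a GloSensor cAMP reporter, 3,000/well, plated overnight, given luciferin plus IBMX (each 0.5 mM as added) for 1 h at 37 °C, then compound for 1 h at 37 °C. Luminescence was read after 15 min at room temperature.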
An asterisk follows results filed as active; i = inactive; ? = inconclusive; / = not tested or not shown; [ ] = dose if it differs, or a comment. Shown are actives, neighbours in structure and some others; about 1.9% of the full set was active somewhere. Unless noted, calls follow the shape of the dose curve; as a rule, active = well fitted curve in the direction sought with a large enough effect; inconclusive = small, poorly fitted or top-dose-only effect, or another doubt; inactive = no such curve, though single readings can be large; an effect the other way counts as inactive or inconclusive.

SMILES	FUS suppressor	LDHA inh	TDP43 rescue	Abeta yeast res	aSyn yeast inh	PTHR1 ag
CCOC(=O)c1cc2n(n1)CC(C)(C(=O)NCCC(C)C)N(CCc1cccs1)C2=O (stereo not given)	/	-10	/	/	/	/
COc1ccc(C(=O)Oc2ccc(=O)n(-c3ccccc3)n2)cc1	i	0	14µM*	i	7%	-10%
COc1ccc(N2CC(C)(C)[C@H](CC(=O)Nc3ccccc3)C2=O)cc1	i	-11	28%	i	0%	-18%
CN(N=O)c1ccc(/C=C/c2ccccc2)cc1	/	-5	/	/	5%	/
CN=C1S/C(=C\c2cccc(Cl)c2Cl)C(=O)N1C	i	-5	13µM*	i	11%	-14%
COC(=O)c1ccc2nc(-c3cccc(Cl)c3)c(Cc3ccccc3OC)n2c1	i	-3	35µM*	i	-1%	-14%
O=C(COc1ccc2c(c1)CCC2)NCc1cccc(Cl)c1	i	-4	20µM*	i	0%	i
O=C(NCc1ccccc1Cl)c1cccc(C(F)(F)F)c1	i	-8	35µM*	i	7%	-11%
CC(C)C1C(=O)N(Cc2cn(Cc3ccco3)nn2)CCS(=O)(=O)N1Cc1ccc(-c2ccc(Cl)c(Cl)c2)cc1 (stereo not given)	?	-14	28%	i	15%	-19%
CCOc1ccc(NS(=O)(=O)c2ccc3c(c2)N(CC(=O)OC)C(=O)CS3)cc1	/	-5	/	/	/	/
Cn1c2ccccc2c(=O)c2ccc(F)cc21	i	-13	-62%	i	14µM*	-3%
COc1cc(OC)cc(C(=O)Nc2ccc3oc(-c4cc(OC)c(OC)c(OC)c4)nc3c2)c1	/	-25	/	/	/	/
O=C(O)c1ccc(N/N=C2/CCSc3ccc(F)cc32)cc1	i	-4	10µM*	i	3%	-53%
Brc1cccc[n+]1CCCCCC[n+]1ccccc1Br	/	-60*	/	/	?	/
COc1cc(C2Oc3ccccc3C=C2[N+](=O)[O-])cc(OC)c1OC (stereo not given)	i	3	5µM*	i	?	-64%
CCN(CC(=O)NC(C)C)C(=O)c1ccc(SC(C)C)cc1	/	2	/	/	/	/
CCOc1ccc(/C=C(\C#N)C(=O)c2c(C)[nH]c3ccccc23)cc1OC	i	0	20µM*	i	-19%	-11%
COc1ccc(-c2c(-c3cc(OC)cc(OC)c3)n(C)c3ccc(Br)cc23)cc1	i	-9	13%	i	1%	-25%
COc1cccc(OCc2ccc(C(=O)O)o2)c1	/	5	/	/	/	/
O=C(Nc1ccno1)Nc1ccc(Cl)cc1Cl	i	-10	14µM*	i	-12%	i
COc1ccc(CN2CCN(C(C)C(=O)N(C)Cc3cccc(F)c3)CC2)cc1OC (stereo not given)	i	-34*	-3%	i	0%	-17%
Cc1cc(C)c(S(=O)(=O)N2CCC(C(=O)NCc3csc(-c4ccccc4)n3)CC2)c(C)c1	/	-1	/	/	/	/
CCN(CC)CCCNC(=O)c1ccc2c(c1)NC(=O)C(CS(=O)(=O)Cc1ccc(F)cc1Cl)N2 (stereo not given)	25µM*	3	-1%	i	/	?
COc1ccc(OC)c(NC(=O)CSc2nnc(C3CCCCC3)o2)c1	i	-5	18%	i	-5%	i
O=[N+]([O-])c1ccc(N/N=C2\CC3CC=CC23)c([N+](=O)[O-])c1 (stereo not given)	i	-7	35µM*	i	3%	-40%
SMILES	FUS suppressor	LDHA inh	TDP43 rescue	Abeta yeast res	aSyn yeast inh	PTHR1 ag
C=Cc1ccc(CC2(C)C(=O)Nc3c(Cl)cccc32)cc1 (stereo not given)	i	3	-37%	i	10µM*	1%
CSc1ccccc1NC(=O)C(C)N(C)CC(=O)Nc1ccc(F)cc1 (stereo not given)	/	-2	/	/	/	/
COc1ccc(OC)c(-c2csc(NC(=O)Cn3[nH]c(=O)c4ccccc4c3=O)n2)c1	40µM*	-1	-20%	i	-3%	-7%
Cc1ccc(S(=O)(=O)N2CCCC2C(=O)n2nc(C)c(Sc3ccccc3)c2C)cc1 (stereo not given)	/	-35*	/	/	/	/
CC1(C(=O)Nc2ccc3c(c2)OCCO3)CCN1C(=O)C1(c2ccc(Cl)cc2)CCC1 (stereo not given)	?	-3	13%	i	13%	-36%
CCOc1cccc(OCCOCCNC(C)(C)C)c1	/	-32*	15%	i	0%	-4%
O=C(CN1CC[n+]2c(-c3cccs3)csc21)c1ccc(-c2ccccc2)cc1	i	-9	3.5µM*	i	-11%	-41%
Cc1ccccc1COc1ccc(C2C3=C(CC(C)(C)CC3=O)OC3=C2C(=O)CC(C)(C)C3)cc1	/	2	/	/	/	/
CC(=O)Nc1ccc2c(c1)nc(CCNC(=O)c1ccc(C)c(F)c1)n2C	/	17	/	/	/	/
N#CC1=C(N)OC2=C(C(=O)CC(c3ccccc3Cl)C2)C1c1ccc(Cl)cc1 (stereo not given)	/	13	/	/	/	/
Nc1cc(-c2ccc(Br)cc2)nn1Cc1ccccc1	i	-1	20µM*	?	-1%	-28%
O=C(CSc1nncs1)NCc1ccc2c(c1)OCO2	i	-5	13µM*	i	-1%	i
CCCCc1nn2c(=O)cc(COC(=O)c3cccc(NC(=O)c4ccccc4F)c3)nc2s1	/	1	/	/	/	/
CC(=O)NCCc1nc(-c2ccc(Cl)cc2)no1	i	0	-1%	i	7%	-58%
O=c1oc2ccccc2c(N2CCCC2)c1NS(=O)(=O)c1ccc(Br)s1	/	-14	/	/	/	/
CCc1ccc(-c2csc(/C(C#N)=C/Nc3ccccc3C(C)C)n2)cc1	/	0	/	/	/	/
COc1cccc(-c2nn(C)c3sc(C(=O)N4CCN(c5cccc(C(F)(F)F)c5)CC4)cc23)c1	?	1	7%	i	/	i
CC(=O)O[C@H]1CC[C@@]2(C)C(CCC3C2CC[C@]2(C)OC(=O)CCC32)C1 (stereo not given in full)	i	-4	35µM*	i	19%	0%[57.5 µM]
O=C(CSc1nnc(SCc2ccc(Cl)cc2)s1)N1CCOCC1	i	-5	22µM*	i	1%	-21%
CCCCNc1nc(N(C)c2ccccc2)nc(-n2ccnc2)n1	i	-4	14µM*	i	28%	-8%
CC(=O)Nc1ccc(C=CC=Cc2cccc([N+](=O)[O-])c2)cc1	/	2	14µM*	i	-52%	-30%

Screening results: PubChem, National Center for Advancing Translational Sciences (NCATS)
